Reference: the supplement of paper PMC3334620
In all, about 33,000 sequences were measured (“E-score (-0.5 to 0.5)”: median about -0.041, highest 2% from about 0.37 on). For the sample, the highest values were picked, then their nearest neighbours and some sequences at random.

biological target: T1, Ecm22 (UniProt Q05958); assay: PBM E-score (8-mer binding enrichment) (E-score (-0.5 to 0.5)); higher = stronger / more preferred TF binding; conditions: protein concentration: 200 nM; construct: GST-full length
T1 sequence: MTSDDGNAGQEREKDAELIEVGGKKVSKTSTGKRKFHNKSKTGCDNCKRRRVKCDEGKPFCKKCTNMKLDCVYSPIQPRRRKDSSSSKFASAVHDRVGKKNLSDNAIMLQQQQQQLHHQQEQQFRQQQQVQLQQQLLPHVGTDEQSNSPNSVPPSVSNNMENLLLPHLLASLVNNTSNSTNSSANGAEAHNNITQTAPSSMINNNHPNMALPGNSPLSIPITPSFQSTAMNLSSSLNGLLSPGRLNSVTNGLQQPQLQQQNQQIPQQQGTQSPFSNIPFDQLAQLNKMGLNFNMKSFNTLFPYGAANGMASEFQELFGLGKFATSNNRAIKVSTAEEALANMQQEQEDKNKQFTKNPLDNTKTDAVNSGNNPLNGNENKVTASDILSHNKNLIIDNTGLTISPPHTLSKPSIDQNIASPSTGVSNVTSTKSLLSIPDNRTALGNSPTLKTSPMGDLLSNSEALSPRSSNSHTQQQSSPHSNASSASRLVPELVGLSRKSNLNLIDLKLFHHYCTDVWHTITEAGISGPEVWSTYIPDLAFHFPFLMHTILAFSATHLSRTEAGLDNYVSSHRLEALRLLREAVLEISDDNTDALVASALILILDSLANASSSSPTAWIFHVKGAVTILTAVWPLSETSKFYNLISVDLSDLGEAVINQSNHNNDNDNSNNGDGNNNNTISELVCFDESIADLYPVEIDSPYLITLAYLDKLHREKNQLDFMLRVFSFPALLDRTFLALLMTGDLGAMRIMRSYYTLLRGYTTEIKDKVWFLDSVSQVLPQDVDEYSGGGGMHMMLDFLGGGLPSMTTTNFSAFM
Procedure: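 Universal 'all 10-mer' protein binding microarrays (Agilent AMADID 015681) probed with GST-tagged S. cerevisiae TFs (full-length or DBD) made by in vitro transcription/translation (PURExpress), about 100-200 nM. Bound TF was detected with fluorescent anti-GST. Each ungapped 8-mer (which stands for itself and its reverse complement) is scored by the PBM enrichment score (E-score), a modified Wilcoxon-Mann-Whitney statistic from -0.5 to +0.5, computed with the Universal PBM Analysis Suite. Scale: above 0.35 generally sequence-specific binding.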

Sequence	PBM E-score
ATAGTATC	0.127
CTGACGCA	-0.319
ATTCGTTA	0.309
AGTGCCAA	-0.0554
TATTACGA	0.389
TCGCCCGA	-0.102
AGAAGGCA	-0.166
CCCTCAAC	-0.248
CCTCGGGC	0.0916
CATACGTC	0.0749
CCGAGTGA	0.196
AATCGAGC	0.237
ACCCTCGA	-0.16
GACGTTAA	0.0928
TTCGTAAA	0.456
ACATGGGC	-0.263
AATCGTAA	0.333
CTAATGAG	-0.0357
ATCCTACC	-0.186
CATTCCTC	0.0616
AGTTCCCC	-0.0578
ACGACGGG	0.393
GACTTTTA	-0.222
ACTGGCAT	-0.182
AGCAATAG	-0.0955

Sequence	PBM E-score
GGAGCACA	-0.107
GCTACCTA	-0.156
CCAAGGGA	-0.0775
CTAAGCGC	0.0189
ATGGTTCA	0.0295
CACGACAG	0.0642
GCGACCGA	0.218
CATAAACG	0.437
AACGAACC	0.408
ACGATAAT	0.309
CGGGTTAC	0.231
GCGTTCCA	0.141
CTCACGAA	0.128
GTCTACCA	-0.215
ATTCGTTC	0.432
AGCGGTGC	0.0264
AGGAAACG	0.281
CAACTCTC	-0.11
AGTATATA	0.341
TGTTTAAA	-0.172
GGCGGCAC	0.0476
CACGTATA	0.386
CGCAACAA	0.0504
ACGAGAAG	0.313
CCCGACCC	0.092

Sequence	PBM E-score
ATTCGTAC	0.468
TCTAGGAA	-0.0513
GCACGATA	0.0343
AAGAGGGC	-0.297
GGACTGGA	-0.323
GAAAAAGC	-0.00535
CGCGTTCA	0.185
GCGAACCA	0.146
ACGTACCC	0.295
ACGGTTTA	0.0698
CATAAACA	-0.0236
AGCGTTTG	0.031
CATGTACG	0.399
GCGGCTAA	-0.034
AGACGATC	-0.0754
GCCTCGTA	0.481
CTTCTTCA	-0.341
GGTACGAA	0.486
GCACGTTA	0.0282
GTGGCGTA	0.042
ACACGAGC	0.275
CCTTCCTC	-0.0948
GGCGTAAC	-0.0339
GATCCGGC	-0.0487
AGCGTATC	0.0945

Sequence	PBM E-score
ATCTGCGG	-0.00985
CGTTACGA	0.403
GTCGTTCA	0.448
CCTCGTAC	0.491
AAAGTGTT	-0.0118
ACGAACCC	0.28
AAGCTCAG	-0.321
AACGAGGC	0.434
GGTACAGA	-0.0866
AAACGGTA	0.287
AAGGAACG	0.458
ACGAACCA	0.391
TAAGAAGA	0.0914
CACCCGCG	-0.0941
GGCATGAC	-0.121
GGCTAGTA	-0.00889
GTTTAAAC	0.285
ACTCGTTG	0.274
AAACGCTT	0.00074
AATCTTTA	-0.0885
AAGAGCGT	0.0857
CGGACGTA	0.205
CGTAGCGC	0.273
ACTAAACC	-0.00061
CGCAGTAC	0.174

Sequence	PBM E-score
ACCGAAGG	0.107
CACGAGGG	0.189
ATGAACGG	0.262
TAATCGAA	0.134
AATCGTTG	0.165
AACGACGT	0.435
ATTCGTAA	0.405
TAGGGAGA	-0.252
TACGATGA	0.438
AGCATCGG	-0.0521
GCGTACGA	0.448
AAGAGCTG	-0.264
CGTAAAAC	0.367
CCGTACCG	0.455
ACCGAGCG	0.292
AGTACCAA	-0.119
GGTTCATA	0.0139
ACAATAAT	-0.0625
ATATCAAG	0.0598
AGGAGCTG	-0.288
AGTTCCCA	0.0586
AGTCCAAA	-0.108
ATACGAAT	0.45
ACGGGAGC	0.225
GGTTCCAC	-0.237

Sequence	PBM E-score
ACTAAGGA	0.1
CTTTCCGC	-0.0543
GACGATCA	-0.0466
ACCAATGA	-0.061
CGTATAAA	0.477
GGATCCCC	-0.0315
AGAGGCTA	-0.209
CCGTATAA	0.473
AACGAGAC	0.451
GACTGAAC	0.0447
CCGAGTAG	0.0401
ACGTTCGC	0.157
CGTTACAA	0.0964
AACTGCGG	0.0437
AGGAGCGA	0.328
GACGAACC	0.0132
CACGTATC	0.132
GTTTTCCA	0.061
CTAGAAGA	-0.0952
AAACACCG	0.14
GCATCGTA	0.426
TATCGCCA	-0.0963
CGTTCCGA	0.444
CACGAGAC	0.0819
GCCGTGCA	-0.305

Sequence	PBM E-score
CTTCGTTC	0.47
ACCAGCTA	-0.0229
AGAAACGA	0.424
CTGCGAAG	-0.0466
CGTTCAAC	0.377
ATTCCGTA	0.284
AGGCTCTC	-0.162
CACTGGGG	-0.267
GACAGAGA	0.0187
AAGTAGCA	-0.137
ACGAGCTG	0.411
ACGAGTCT	0.324
GGCGATGA	-0.00497
ATTAAACC	-0.0934
AAAACGAG	0.362
ATAGTCGC	0.146
CATACCAG	-0.0569
AACGTTCG	0.217
ACCACTGC	-0.25
AAATCCTG	0.015
CCGAGGAA	0.0818
GGTCGCAC	0.228
